PubChem BioAssay AID1159580 (chemical genetic matrix, 2015)
Out of some 5,500 compounds screened, about 2,000 (36%) were called active. Not shown: some 18% with an inconclusive outcome. Cut-off read from the data, not from the text of the source: active = normalized growth mostly below about 0.91 (no sharp cut-off); inconclusive = no clear call, values can overlap the other calls; inactive = mostly above about 0.92. The list shows a part of the results.

Experiment: chemical genetic growth profiling, strain panel (AID 1159580);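 note: tested at 20 µM; growth read once vehicle control cultures reached saturation at 30 °C; 1 = growth at the plate median or of vehicle wells; lower values mean less growth of the strain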
Conditions: S. cerevisiae deletion strains, growth OD

Measured: normalized growth

CC(C)N(Cc1ccc(N(C)C)cc1)S(=O)(=O)c1cc(Cl)c(Cl)cc1Cl
inactive: locus YAL013W, strain DEP1, stronger effect = lower value 1 | locus YBR229C, strain ROT2, stronger effect = lower value 1.01 | locus YDL101C, strain DUN1, stronger effect = lower value 1.03 | locus YDL134C, strain PPH21, stronger effect = lower value 1.01 | locus YDR150W, strain NUM1, stronger effect = lower value 1.01 | locus YEL061C, strain CIN8, stronger effect = lower value 0.986 | locus YGR078C, strain PAC10, stronger effect = lower value 1.02 | locus YHR030C, strain SLT2, stronger effect = lower value 1.07 | locus YHR087W, strain rtc3, stronger effect = lower value 1 | locus YJR043C, strain POL32, stronger effect = lower value 1.01 | locus YJR075W, strain HOC1, stronger effect = lower value 1.02 | locus YKL190W, strain CNB1, stronger effect = lower value 1.01 | locus YLR039C, strain RIC1, stronger effect = lower value 1.01 | locus YLR058C, strain SHM2 (second series), stronger effect = lower value 1 | locus YLR085C, strain ARP6, stronger effect = lower value 1.06 | locus YLR262C, strain YPT6, stronger effect = lower value 0.999 | locus YML094W, strain GIM5, stronger effect = lower value 1.02 | locus YMR219W, strain ESC1, stronger effect = lower value 1 | locus YMR263W, strain SAP30, stronger effect = lower value 1.02 | locus YNL128W, strain TEP1, stronger effect = lower value 1.02 | locus YNL153C, strain GIM3, stronger effect = lower value 1.03 | locus YNL298W, strain CLA4 (second series), stronger effect = lower value 1.03 | locus YNL322C, strain KRE1, stronger effect = lower value 1.01 | locus YNR030W, strain Alg12, stronger effect = lower value 1.04 | locus YOL006C, strain TOP1, stronger effect = lower value 1.08 | locus YPL055C, strain LGE1, stronger effect = lower value 1 | locus YPL241C, strain CIN2, stronger effect = lower value 1.04 | locus YPR135W, strain CTF4, stronger effect = lower value 1.1
